According to PubChem BioAssay AID686979 (National Center for Advancing Translational Sciences (NCATS), 2013):
In all, about 420,000 compounds went through this assay and about 50,000 (12%) were called active. Roughly 26% stayed inconclusive and do not appear here. Calls come from the whole dose curve; as a rule, active = well fitted inhibition curve with a large enough effect; inconclusive = small, poorly fitted or top-dose-only effect; inactive = flat fitted curve, though single readings scatter. The full list was thinned out, with actives kept by preference.

Assay: qHTS for Inhibitors of human tyrosyl-DNA phosphodiesterase 1 (TDP1): qHTS in cells in presence of CPT; note: nearly all actives have a fitted effect of over 55% in size
Settings: chicken DT40 Tdp1-/-;hTDP1 cells + 20 nM CPT, ATP luminescence, 48 h; series mostly up to 46.2 µM; activity change, negative = growth inhibition: at the top concentration
Summary of the method: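 Chicken DT40 Tdp1-/- cells stably complemented with human TDP1 were seeded at 400 cells/well in medium containing 20 nM camptothecin, exposed to pin-transferred compounds, and grown at 37 °C for at least 48 hr. Viability was read as ATP luminescence.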
% is set by controls: 0 for no effect and ±100 for the full control effect; potency is the fitted concentration of half-maximal effect.

| SMILES | activity change, negative = growth inhibition | Potency |
| --- | --- | --- |
| COc1cc(/C=C2\SC(=O)NC2=O)ccc1OCc1ccc(Cl)nc1 | -1.3% (inactive) |  |
| Cc1ccc(S(=O)(=O)Nc2ccc3ncccc3c2)cc1 |  | 10.3 µM (active) |
| c1ccc2c(CCN3CCNC[C@H]3Cc3cccc4ccccc34)cccc2c1 |  | 20.6 µM (active) |
| CCN(CC)S(=O)(=O)c1ccc(N2CCOCC2)c(C(=O)O)c1 | 0.809% (inactive) |  |
| O=C(NCc1ccc2c(c1)OCO2)c1c(-c2ccsc2)sc2ccccc12 |  | 14.6 µM (active) |
| CC(=O)Nc1ccc(S(=O)(=O)N2CCC(NC(=O)c3ccccc3)CC2)cc1 | -4.74% (inactive) |  |
| CCCCCCc1cc2cc(-c3nnc(-c4ccccc4)o3)c(=O)oc2cc1O |  | 14.6 µM (active) |
| CCC(C)C(CO)NC(=O)/C=C/[C@H]1O[C@@H](n2cnc3c(NC(=O)c4ccccc4)ncnc32)[C@H](O)[C@@H]1O (stereo not given in full) | 3.57% (inactive) |  |
| Cc1ccc(O/C=C2\OC(=O)c3ccccc32)cc1 | -28% (inactive) |  |
| COc1ccccc1NC(=O)C[n+]1ccccc1 | 18.6% (inactive) |  |
| N#Cc1c(-c2ccccc2)nc(SCc2cccc(C(F)(F)F)c2)[nH]c1=O | -0.969% (inactive) |  |
| COc1ccc(CNC(=O)CN(C(=O)c2csnn2)c2cnc3ccccc3c2)cc1 | -24% (inactive) |  |
| COc1cccc(-c2cnc(OC(C)(C)C)nc2OC(C)(C)C)c1 | 0.304% (inactive) |  |
| COc1cccc(NC(=O)CSc2nnc(Cc3ccc(OC)c(OC)c3)o2)c1 | 0.397% (inactive) |  |
| O=C(Nc1ccc(NC(=O)c2ccccc2F)cc1)c1ccccc1F | -12.9% (inactive) |  |
| O=C(NC1CC(=O)N(c2ccccc2)C1)c1ccco1 (stereo not given) | 9.32% (inactive) |  |
| CCn1cc(C(=O)N2CC(C)CC(C)C2)c(=O)c2cc(S(=O)(=O)N3CCCC3)ccc21 (stereo not given) | -9.06% (inactive) |  |
| Cc1ccc(OC(=O)c2cncc(Br)c2)c(C)c1 | -11.9% (inactive) |  |
| COc1cc(NC(=O)C2CC(c3ccccc3O)=NO2)c(OC)cc1Cl (stereo not given) | 22.2% (inactive) |  |
| CCc1nc2ccc(C(=O)Nc3cccc(OC)c3)cn2c1N(CCC(C)C)CCN(C)C | -98.8% (inactive) |  |
| COc1cc(C(=O)OCCCN2CCOCC2)cc(OC)c1OC | -16.7% (inactive) |  |
| CC(NC(=O)COC(=O)CCC(=O)c1ccc(Cl)cc1)c1ccccc1 (stereo not given) | -8.03% (inactive) |  |
| O=C1CCN(C(=S)NCCc2ccccc2)CC1 | 0.277% (inactive) |  |
| CC(=O)Nc1ccc(N2CCOCC2)c(C(=O)Nc2cccc(C)c2)c1 |  | 13 µM (active) |
| O=C(Nc1c(-c2ccc(F)cc2)nc2ccccn12)c1cccc(F)c1 |  | 20.6 µM (active) |
| COc1ccccc1CNC(=O)CN1CCC(n2cnc3cc(F)ccc32)CC1 | -7.82% (inactive) |  |
| COc1ccc(NC(=O)N2CCCC2C(=O)NCc2ccccc2Cl)cc1 (stereo not given) | -17.9% (inactive) |  |
| NS(=O)(=O)c1ccc(NC2=CC(c3ccc(F)cc3)N(c3ccc(S(N)(=O)=O)cc3)C2=O)cc1 (stereo not given) | -11.3% (inactive) |  |
| O=C(Nc1ccccc1)N1CCC(C(=O)N2CCN(Cc3ccccc3)CC2)CC1 | -23.9% (inactive) |  |
| CCOc1ccc(NC(=O)c2ccc(CSc3nnnn3C)cc2)cc1 | -9.3% (inactive) |  |
